Assay outcomes as filed in PubChem BioAssay.
miR122 inh: miR-122 suppressors via Renilla sensor increase, primary screen, cell-based, Huh7 psiCHECK-miR122, Renilla luciferase, single point; 0.14% of 340,000 active; activation, % at 12.5 µM; 48 h;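 active means mean activation of 30% or more, with every replicate also reaching 30%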;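 further: 0% = median of neutral control wells and 100% = median of positive control wells; higher luciferase signal means stronger suppression of miR-122 activity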
* marks the source's active call; other numbers are inactive results. Not all results are given here.

What do the screens show for `CC(C)C#Cc1cnc2c(c1)C(=O)N([C@H](C)CO)C[C@H](C)[C@@H](CN(C)C(=O)CC1CC1)O2`?
miR122 inh: -5

Results for C[C@@H]1CN([C@H](C)CO)C(=O)c2cc(-c3cccnc3)cnc2O[C@H]1CN(C)Cc1ccc(Oc2ccccc2)cc1 ?
miR122 inh: 0

How did CC(C)CC#Cc1cnc2c(c1)C(=O)N([C@@H](C)CO)C[C@@H](C)[C@H](CN(C)Cc1ccc(F)cc1)O2 do in these assays?
miR122 inh: 6

What do the screens show for `C[C@@H]1CN([C@@H](C)CO)C(=O)c2cc(-c3cncnc3)cnc2O[C@H]1CN(C)Cc1ccncc1`?
miR122 inh: -1

Results for COc1ccc(S(=O)(=O)N(C)C[C@@H]2Oc3ncc(-c4cccc(F)c4)cc3C(=O)N([C@H](C)CO)C[C@@H]2C)cc1 ?
miR122 inh: -6

Results for C[C@@H]1CN([C@H](C)CO)S(=O)(=O)c2ccc(-c3ccc(C(=O)N(C)C)cc3)cc2O[C@@H]1CN(C)C(=O)C1CCOCC1 ?
miR122 inh: 20

How did C[C@H]1CN([C@@H](C)CO)C(=O)c2cc(-c3ccncc3)cnc2O[C@@H]1CN(C)C(=O)C1CCOCC1 do in these assays?
miR122 inh: -9

Results for CCC(=O)Nc1ccc2c(c1)C(=O)N(C)C[C@@H](OC)[C@H](C)CN(Cc1ccccc1OC)[C@H](C)CO2 ?
miR122 inh: -40

Results for CCC(=O)N1[C@H](CN(CC)C(=O)c2cccc(F)c2)[C@H](c2ccccc2)[C@@H]1CO ?
miR122 inh: -125

Results for CN1C(=O)c2cc(NC(=O)Cc3ccccc3)ccc2OC[C@@H]2O[C@H](CC(=O)NC3CCC3)CC[C@@H]21 ?
miR122 inh: -125

How did CCCNC(=O)N1C[C@@H](C)[C@H](OC)CN(C)C(=O)c2cc(NS(=O)(=O)CC)ccc2OC[C@H]1C do in these assays?
miR122 inh: -2

Results for CNc1nc(NCCOc2ccccc2)c2sccc2n1 ?
miR122 inh: 37*

Results for COc1ccc(OC)c(S(=O)(=O)Nc2ccc(C(C)=O)cc2)c1 ?
miR122 inh: -100

What do the screens show for `C[C@@H]1CN([C@H](C)CO)C(=O)c2cc(-c3cccc(F)c3)cnc2O[C@H]1CN(C)Cc1ccncc1`?
miR122 inh: 5

Results for C[C@@H]1CN([C@@H](C)CO)C(=O)c2cc(/C=C/c3ccccc3)cnc2O[C@H]1CN(C)S(=O)(=O)c1ccc(F)cc1 ?
miR122 inh: 3

What do the screens show for `C[C@@H]1CN([C@H](C)CO)C(=O)Cc2cc(NC(=O)Nc3cccc4ccccc34)ccc2O[C@@H]1CN(C)C(=O)Nc1cccc2ccccc12`?
miR122 inh: -99

Results for CC(C)C#Cc1cnc2c(c1)C(=O)N([C@H](C)CO)C[C@@H](C)[C@H](CN(C)C(=O)c1ccccc1)O2 ?
miR122 inh: 1

How did CCC(=O)N1C[C@H](C)[C@H](OC)CN(C)C(=O)c2ccc(NC(=O)C3CCCCC3)cc2OC[C@@H]1C do in these assays?
miR122 inh: 1

Results for CCCC(O)C#Cc1cnc2c(c1)C(=O)N([C@H](C)CO)C[C@H](C)[C@H](CN(C)C)O2 (stereo partly drawn) ?
miR122 inh: 2

Results for COc1cccc(C(=O)N2C[C@H]3[C@@H](c4ccccc42)[C@@H](CO)N3C(=O)c2ccc(F)cc2)c1 ?
miR122 inh: -229

Results for Cc1ccccc1-c1ccc([C@@H]2[C@@H](CO)N3CCCCN(C(=O)Nc4ccc(F)cc4)C[C@@H]23)cc1 ?
miR122 inh: 31*

How did C/C=C/c1cnc2c(c1)C(=O)N([C@H](C)CO)C[C@H](C)[C@@H](CN(C)S(=O)(=O)c1cccs1)O2 do in these assays?
miR122 inh: -1

What do the screens show for `CNC[C@H]1Oc2cc(C#C[C@H](C)O)ccc2S(=O)(=O)N([C@H](C)CO)C[C@@H]1C`?
miR122 inh: -1

Results for COc1cccc(-c2ccc3c(c2)O[C@@H](CN(C)C(C)=O)[C@H](C)CN([C@H](C)CO)S3(=O)=O)c1 ?
miR122 inh: 4

Results for CO[C@H]1CN(C)C(=O)c2cc(NS(=O)(=O)c3ccccc3)ccc2OC[C@H](C)N(C)C[C@H]1C ?
miR122 inh: -1

How did C[C@H]1CN([C@@H](C)CO)C(=O)c2cc(-c3cccc(F)c3)cnc2O[C@@H]1CN(C)Cc1ccncc1 do in these assays?
miR122 inh: 1

What do the screens show for `C[C@@H]1CN([C@@H](C)CO)C(=O)c2cc(-c3ccccc3F)cnc2O[C@@H]1CN(C)Cc1ccccc1F`?
miR122 inh: 0

How did Cc1ccccc1-c1ccc2c(c1)O[C@@H](CN(C)C(=O)Nc1ccccc1)[C@@H](C)CN([C@H](C)CO)S2(=O)=O do in these assays?
miR122 inh: 5
